Measurements published in PubChem BioAssay (NCATS).
A number with no mark means an inactive call. Results filed as inconclusive are left out. Activity calls are given as the source filed them. Unless noted, calls follow the shape of the dose curve; as a rule, active = well fitted curve in either direction with a large enough effect (not every such curve was filed as active); inconclusive = small, poorly fitted or top-dose-only effect, or another doubt; inactive = flat fitted curve, though single readings scatter.

Tests used:
[1] = target: Lysosomal acid glucosylceramidase (Homo sapiens) (UniProt P04062); experiment: Glucocerebrosidase-p2 (AID 348; in the data active = potency below about 10 µM; also: potency is read from the fitted curve at half-maximal effect); settings: purified GBA, blue fluorogenic substrate, 40 min
Lysosomal acid glucosylceramidase (Homo sapiens), sequence (P04062 whole entry, looked up): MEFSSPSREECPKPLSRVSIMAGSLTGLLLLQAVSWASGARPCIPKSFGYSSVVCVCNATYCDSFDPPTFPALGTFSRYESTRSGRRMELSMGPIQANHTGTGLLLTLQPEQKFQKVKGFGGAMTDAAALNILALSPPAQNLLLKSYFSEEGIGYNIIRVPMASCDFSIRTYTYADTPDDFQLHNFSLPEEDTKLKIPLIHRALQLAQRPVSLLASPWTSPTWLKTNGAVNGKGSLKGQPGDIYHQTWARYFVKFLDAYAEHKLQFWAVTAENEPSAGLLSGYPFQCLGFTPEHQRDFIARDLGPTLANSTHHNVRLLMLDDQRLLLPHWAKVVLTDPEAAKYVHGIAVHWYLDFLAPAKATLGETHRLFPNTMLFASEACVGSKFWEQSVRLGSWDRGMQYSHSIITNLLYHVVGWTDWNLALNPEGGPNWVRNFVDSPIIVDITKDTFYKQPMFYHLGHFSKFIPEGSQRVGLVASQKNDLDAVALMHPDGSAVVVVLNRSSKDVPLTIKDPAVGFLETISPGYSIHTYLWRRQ
Procedure, shortened: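 Compounds titrated from 0.6 nM upwards against 0.2 nM enzyme in pH 5.9 citric acid/KH2PO4, taurocholate, tween-20; blue fluorogenic substrate 80 uM, 40 min room temperature, stopped and read Ex 365/Em 440 for AC50.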

[2] = AP1 Signaling Pathway (AID 357); settings: ME-180 AP-1-bla reporter, EGF-induced, beta-lactamase ratio, 5 h; at 7.69 µM (top of the series) unless noted; also: % is scaled to controls: 0 for no effect and ±100 for the full control effect
Procedure, shortened: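 AP-1-bla ME-180 cells with beta-lactamase reporter under AP-1 response element, stimulated with EC50 EGF; compounds titrated, 5 hours at 37 degrees Celsius. CCF4 read at 460/530 nm ratio; positive and negative modulators judged by AC50.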

[3] = target: Cytochrome P450 1A2 (Homo sapiens) (UniProt P05177); experiment: p450-cyp1a2 (AID 410; calls by dose curve; also: potency is read from the fitted curve at half-maximal effect;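 as to activity change, negative = inhibition: -100% = full effect of reference inhibitor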); settings: recombinant CYP1A2, luciferin-ME demethylation, luminescence; series mostly up to 11.4 µM
Cytochrome P450 1A2 (Homo sapiens), sequence (P05177 whole entry, looked up): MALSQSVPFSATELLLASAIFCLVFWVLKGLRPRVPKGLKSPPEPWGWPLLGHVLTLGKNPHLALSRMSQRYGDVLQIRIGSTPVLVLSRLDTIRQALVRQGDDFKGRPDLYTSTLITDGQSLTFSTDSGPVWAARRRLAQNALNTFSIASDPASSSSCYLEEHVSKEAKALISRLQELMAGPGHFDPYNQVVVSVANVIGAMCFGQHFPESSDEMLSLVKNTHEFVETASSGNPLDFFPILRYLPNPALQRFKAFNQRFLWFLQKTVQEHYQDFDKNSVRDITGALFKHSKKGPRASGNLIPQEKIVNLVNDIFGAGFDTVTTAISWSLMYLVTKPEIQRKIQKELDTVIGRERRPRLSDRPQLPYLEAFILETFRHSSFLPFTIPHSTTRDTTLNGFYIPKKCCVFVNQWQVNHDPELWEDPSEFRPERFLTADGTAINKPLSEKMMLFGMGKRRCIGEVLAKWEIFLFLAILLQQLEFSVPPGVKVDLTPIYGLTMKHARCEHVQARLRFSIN
Procedure, shortened: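 20nM CYP1A2 with 100uM Luciferin-ME (at Km) in 100mM KPO4; compound preincubated 10 min, NADPH regeneration added, 60 min at room temperature. Luciferin quantified by luminescence after detection reagent; normalized to 57 uM furafylline.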

[4] = NFAT Signaling Pathway (AID 444); settings: Jurkat NFAT-bla M1, carbachol, beta-lactamase ratio, 5 h; at 7.69 µM (top of the series) unless noted;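 also: carbachol stimulus at about its EC50 of 1 µM final; % is scaled to controls: 0 for no effect and ±100 for the full control effect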
Procedure, shortened: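 Read-out: CCF4 FRET ratio (460 nm/530 nm) after 1 h RT dye loading, used for %activity and AC50 from titration series. Cells: Jurkat NFAT-β-lactamase/M1 line, treated with compound plus 1 uM carbachol for 5 h, 37 °C.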

[5] = Stat Signaling Pathway (AID 446); settings: ME-180 SIE beta-lactamase reporter, IL-6 stimulated, 5 h; at 7.69 µM (top of the series) unless noted;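 also: ME-180 cervical cancer cells given 40 pM IL-6 alongside compound; SIE-controlled beta-lactamase reporter measured as 460/530 nm FRET emission ratio; % is scaled to controls: 0 for no effect and ±100 for the full control effect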
Procedure, shortened: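 ME-180 cells carrying a SIE-driven beta-lactamase reporter are stimulated with 40 pM IL-6 for 5 h at 37C in the presence of compound. The 460/530 nm FRET substrate ratio is read after 2.5 h at RT. Data are normalised to 300 pM IL-6 and to 125 nM JAK inhibitor controls.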

[6] = target: 3',5'-cyclic-AMP phosphodiesterase 4B (Homo sapiens) (UniProt Q07343); experiment: qHTS Assay for Inhibitors of PDE-IV (AID 607; active = well fitted activation curve with a large enough effect in the main read-out, with a control signal flat, not every such curve was filed as active; also: % of control where 0% means no effect); settings: HEK293 ACTOne CNG channel cells, membrane potential fluorescence; series mostly up to 22.9 µM
3',5'-cyclic-AMP phosphodiesterase 4B (Homo sapiens), sequence (Q07343 whole entry, looked up): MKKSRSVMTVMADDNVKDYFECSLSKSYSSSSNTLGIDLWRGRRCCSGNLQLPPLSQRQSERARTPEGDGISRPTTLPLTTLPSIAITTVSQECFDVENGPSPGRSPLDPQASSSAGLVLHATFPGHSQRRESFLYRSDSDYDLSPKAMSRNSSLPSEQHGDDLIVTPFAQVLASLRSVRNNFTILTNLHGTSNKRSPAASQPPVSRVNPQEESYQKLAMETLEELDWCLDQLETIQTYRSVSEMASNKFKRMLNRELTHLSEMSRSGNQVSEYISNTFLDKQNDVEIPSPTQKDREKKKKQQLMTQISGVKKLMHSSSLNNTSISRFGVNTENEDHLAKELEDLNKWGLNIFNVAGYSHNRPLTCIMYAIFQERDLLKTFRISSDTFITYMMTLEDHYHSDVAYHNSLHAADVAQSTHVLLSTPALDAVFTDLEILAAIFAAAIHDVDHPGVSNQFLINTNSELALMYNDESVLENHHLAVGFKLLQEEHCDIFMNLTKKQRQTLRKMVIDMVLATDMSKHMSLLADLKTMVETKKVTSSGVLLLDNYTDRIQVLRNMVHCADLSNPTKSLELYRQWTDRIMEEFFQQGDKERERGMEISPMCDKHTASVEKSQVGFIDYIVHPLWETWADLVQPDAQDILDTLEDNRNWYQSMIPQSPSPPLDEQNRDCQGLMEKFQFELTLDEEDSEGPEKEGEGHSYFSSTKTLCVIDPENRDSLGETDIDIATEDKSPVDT
Procedure, shortened: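 HEK293 ACTOne cells with CNG channel (1000/well), endogenous PDE4; membrane potential dye, compounds up to 22.9 uM final. Fluorescence Ex 535/Em 590; RO 20-1724 (100 uM final) as reference.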

[7] = target: Glucocorticoid receptor (Homo sapiens) (UniProt P04150); experiment: GR-GFP Redistribution (AID 450;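 active = compounds whose dose series gives a full or clear partial fitted curve of increased nuclear translocation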; also: potency is read from the fitted curve at half-maximal effect); settings: U2OS GR-GFP nuclear translocation, laser cytometry, 2 h
Glucocorticoid receptor (Homo sapiens), sequence (P04150 whole entry, looked up, the tested form may be a part): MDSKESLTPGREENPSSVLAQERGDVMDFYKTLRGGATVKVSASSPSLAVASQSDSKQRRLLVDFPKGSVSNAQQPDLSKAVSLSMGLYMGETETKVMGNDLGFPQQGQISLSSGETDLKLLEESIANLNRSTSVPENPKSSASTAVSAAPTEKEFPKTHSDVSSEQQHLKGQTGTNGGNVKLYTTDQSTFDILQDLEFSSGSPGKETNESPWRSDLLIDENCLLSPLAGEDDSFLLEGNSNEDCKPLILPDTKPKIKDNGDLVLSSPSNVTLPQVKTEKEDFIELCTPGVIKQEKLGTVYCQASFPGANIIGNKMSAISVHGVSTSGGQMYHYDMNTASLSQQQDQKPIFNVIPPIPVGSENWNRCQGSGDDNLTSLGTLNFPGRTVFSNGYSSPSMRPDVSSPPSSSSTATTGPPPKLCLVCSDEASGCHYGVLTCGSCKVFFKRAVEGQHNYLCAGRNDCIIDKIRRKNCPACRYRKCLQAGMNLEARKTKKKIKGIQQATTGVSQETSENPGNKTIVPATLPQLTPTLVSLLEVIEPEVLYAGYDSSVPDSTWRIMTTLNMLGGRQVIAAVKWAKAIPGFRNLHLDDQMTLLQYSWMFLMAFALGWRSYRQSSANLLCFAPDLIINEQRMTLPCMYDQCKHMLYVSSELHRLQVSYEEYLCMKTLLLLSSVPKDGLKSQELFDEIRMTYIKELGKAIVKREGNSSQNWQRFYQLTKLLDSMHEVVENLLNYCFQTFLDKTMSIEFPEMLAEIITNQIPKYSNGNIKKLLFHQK

[8] = target: Glucocorticoid receptor (Homo sapiens) (UniProt P04150); experiment: GR-EFC Redistribution (AID 451; calls by dose curve; also: potency is read from the fitted curve at half-maximal effect); settings: CHO-K1 GR-EFC translocation, beta-gal luminescence, 2 h
Procedure, shortened: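 Translocation of GR-ED fusion to nuclear EA restores b-gal, read by luminescence after 1 h room-temperature detection. Engineered CHO-K1 biosensor cells, 1,000/well, exposed 2 h at 37 C to titrations up to 46 uM final.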

[9] = target: Mitogen-activated protein kinase 10 (Mus musculus) (UniProt Q61831); experiment: JNK3 AlphaScreen Assay (AID 530); settings: JNK3 lysate, c-Jun phosphorylation; series mostly up to 57.1 µM;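 also: kinase came from lysate of stimulated human HepG2 cells; signal reports phosphorylation of biotinylated GST-cJun 1-79 at Ser73 with 10 µM ATP; % is scaled to controls: 0 for no effect and ±100 for the full control effect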
Procedure, shortened: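 Compound titrations were preincubated 15 minutes at room temperature with substrate, antibody and pre-activated JNK3-containing HepG2 lysate. Reactions were started with 10 uM ATP and stopped with EDTA-containing bead buffer for AlphaScreen detection.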

[10] = qHTS Assay for Identification of Small Molecule Agonists for Hypoxia Response Element Signaling Pathway (AID 914; active = well fitted activation curve with a large enough effect in the signal ratio, with a control signal flat, not every such curve was filed as active; the % refers to the signal ratio; also: % of control where 0% means no effect); settings: ME-180 (cervical carcinoma) HRE-bla reporter, beta-lactamase ratio, CoCl2, 17 h; hits give high values
Procedure, shortened: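 AC50 values come from titration-series %Activity, taken as the 460/530nm ratio of CCF4 fluorescence (excitation 405nm). CellSensor HRE-bla ME-180 cells were treated 17 hours at 37 C with compound plus an EC50 level of CoCl2.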

| SMILES | Potency [1] | activity change, negative = inhibition [2] [%] | Potency [3] | activity change, negative = inhibition [4] [%] | activity, negative = inhibition [5] [%] | outcome [6] | Potency [7] [µM] | Potency [8] [µM] | activity change, negative = inhibition [9] | activity change, negative = inhibition [3] | activation [10] [%] |
| --- | --- | --- | --- | --- | --- | --- | --- | --- | --- | --- | --- |
| Cn1c(=O)c2[nH]cnc2n(C)c1=O.[CH2-][C@H](Cc1cccc2cc(C(=O)O)c(=O)oc12)OC.[Hg].[OH-] | 4.43 µM (active) | -5.03 | inactive | 6.5 | 14 | inactive |  |  |  |  |  |
| Cc1ccc(C2(c3ccc(C)c(O)c3C)CCN(C)CC2)c(C)c1O | > 11.4 µM | 2.94 | 5.01 µM (active) |  | 3.48 | inactive | > 46 | > 9.22 | 1.97% [at 11.4 µM] |  |  |
| C[C@]12CC[C@@H]3[C@H](CCC4=CC(=O)CC[C@]43C)[C@]1(O)CC[C@@]2(O)C(=O)CO | > 11.4 µM | -0.316 |  | 5.17 | -1.84 |  |  | > 9.22 | 4.11% [at 11.4 µM] | 4.8% [at 2.29 µM] | 7.15 |
| CN1CCN(c2ccc([N+](=O)[O-])c3[nH]o[n+](=O)c23)CC1 | > 11.4 µM | -7.81 | 0.398 µM (active) |  | 11.3 | inactive | > 46 | > 9.22 | -3.28% [at 11.4 µM] |  |  |
| C[C@@]12CC[C@H](O[C@@H]3O[C@H](CO)[C@@H](O)[C@H](O)[C@@H]3O)C[C@@H]1CC[C@H]1[C@H]2CC[C@@]2(C)[C@@H](C3=CCOC3=O)CC[C@]12O | > 11.4 µM | -9.15 | inactive | 2.85 | 12.3 | inactive |  | > 9.22 | 8.37% [at 11.4 µM] |  |  |
| O=C(O)/C=C\c1ccc[c]([Sb](=[O])([OH])[OH])c1 | > 11.4 µM | -8.12 |  |  | -20.4 | inactive | > 46 | > 9.22 | 3.13% [at 11.4 µM] | -9.5% [at 2.29 µM] |  |
